Pf growth 48h: P. falciparum growth inhibition at 48 hours (one generation) | 310,000 tested, 5.9% active | P. falciparum luciferase growth in erythrocytes, 48 h | AID 504832 | Potency, µM (top dose mostly 28.7 µM), inactives show top-dose activity change, negative = inhibition, usual class: inhibitors; note: potency is the fitted concentration of half-maximal effect; % is set by controls: 0 for no effect and ±100 for the full control effect
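Firefly luciferase activity from engineered P. falciparum reports growth; inhibitors lower the luminescent signal. Cultures contained 2% hematocrit erythrocytes at 0.1% final parasitemia.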
HCMV antiviral: inhibitors of human cytomegalovirus; 410,000 tested, 4.5% active; HFF cells, HCMV-luciferase reporter, 72 h; stronger effect = lower value; activity change, negative = inhibition, % at 57.5 µM; AID 1259415; in the data active = activity change below about -60%; inconclusive = no clear call, values can overlap the other calls; inactive = above about -39%; note: % is set by controls: 0 for no effect and ±100 for the full control effect
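Two-dose cell screen: HFF monolayers treated with compounds and infected with luciferase-expressing HCMV at 1 PFU/cell, 72 h at 37C, then lysed for luciferase measurement.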
HCV inh: blocks hepatitis C virus; Potency, µM (doses to about 41.8 µM), for inactives: top-dose activity change, negative = inhibition, usual class: inhibitors; Huh7.5.1 HCVcc-Cre infection, luciferase reporter, 44 h; 340,000 tested, 3.4% active; note: potency is the fitted concentration of half-maximal effect; % is set by controls: 0 for no effect and ±100 for the full control effect
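Cells (1,000/well) were plated 4 h before compound, then infected with HCVcc-Cre virus (~0.5 moi). After 44 h further culture, infection was read as luciferase luminescence following a 15 min substrate incubation at room temperature.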
Shiga toxin inh: inhibitors of Shiga toxin in Vero cells | Vero cells, Shiga toxin protein synthesis inhibition reporter | inhibition, % at 38.7 µM | 290,000 tested, 9.2% active | AID 2315; in the data active = inhibition mostly above about 28%, no sharp cut-off; inactive = mostly below about 43%; note: 0% is about no effect
Pf growth 96h: P. falciparum growth inhibition at 96 hours; AID 504834; Potency, µM (highest dose often 28.7 µM), without a hit: top-dose activity change, negative = inhibition, hits mostly inhibitors; 320,000 tested, 6.9% active; P. falciparum luciferase reporter growth, 96 h; note: potency is the fitted concentration of half-maximal effect; % is set by controls: 0 for no effect and ±100 for the full control effect
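P. falciparum expressing integrated firefly luciferase, in erythrocytes at 2% hematocrit, 0.05% parasitemia, incubated with compounds 96 h at 37 C, 5% CO2. Growth inhibition read as loss of luminescence; two-generation exposure targets delayed-death apicoplast inhibitors.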
Cycloheximide cs: counter-screen hit for Shiga toxin inhibitors, cycloheximide | max response, % | AID 2314 | cell reporter, cycloheximide protein synthesis inhibition counterscreen | 300,000 tested, 12% active; in the data active = max response mostly above about 13%, no sharp cut-off; inactive = mostly below about 14%; note: read at 38.3 µM for the half of the compounds with a filed dose; 0% is about no effect
Active calls of the source: *; ? = inconclusive; nt = no result given; + = active, no number; ! = not active in a repeat; [ ] = dose if it differs, or a comment. Rows were chosen to be rich in hits. Some 21% of all compounds tested hit in one or more screens of this group. Unless noted, calls come from the whole dose curve; as a rule, active = well fitted inhibition curve with a large enough effect; inconclusive = small, poorly fitted or top-dose-only effect, or another doubt; inactive = no such curve, though single readings can be large or run the other way.

SMILES | Pf growth 48h | HCMV antiviral | HCV inh | Shiga toxin inh | Pf growth 96h | Cycloheximide cs
C=CCOc1cccc(CNc2ccc3[nH]c(=O)[nH]c3c2)c1 | 2% | -22 | 11µM* | 27 | 10% | 5
O=C(NCC(c1ccc2c(c1)OCO2)N1CCOCC1)c1ccccc1F (centres undefined) | nt | 63 | nt | nt | nt | nt
Nc1nc(C23CC4CC(CC(C4)C2)C3)[nH]c(=O)n1 | -21% | -25 | 20% | 2 | -19% | 1
COc1ccc(/C(N)=N/OC(=O)c2ccc(C)c([N+](=O)[O-])c2)cc1OC | nt | 15 | -2% | -1 | nt | -3
CC(=O)Nc1nonc1-c1nnc(SCc2ccc(F)cc2)n1C | nt | 29 | nt | nt | nt | nt
Cn1c(CC(=O)Nc2ccccc2)nnc1SCC(=O)Nc1ccc(N2CCOCC2)cc1 | 27% | 2 | 17% | 29 | -3% | 39*
Cc1ccc(C2c3cccn3CCN2S(=O)(=O)c2ccc([N+](=O)[O-])cc2)cc1 (centres undefined) | nt | -17 | nt | nt | nt | nt
Cc1cc(C)n2c(Br)c(CSc3nc4ccccc4o3)nc2n1 | 71% | -18 | ? | 40 | 12% | 41*
c1ccc2c(Nc3ccc4c(c3)OCCO4)c3c(nc2c1)CCCC3 | ? | -73* | ? | -3 | ? | 14
CC(Oc1cccc(Cl)c1)C(=O)Nc1cc(S(=O)(=O)N2CCOCC2)ccc1N1CCCCC1 (centres undefined) | 8.3µM* | -36 | 22µM* | nt | ? | nt
CCN(CC)S(=O)(=O)c1cc(C(=O)Nc2ccncc2)ccc1Cl | ? | -87* | ? | -7 | 25% | 1
Cc1ccccc1-c1nnn(C/C(N)=N/O)n1 | -5% | -15 | 11% | -5 | ? | -1
CCOC(=O)CN1C(=O)C(C)(C)Oc2ccc(C(=O)Nc3ccccc3OC)cc21 | ? | -14 | -22% | -4 | -22% | -4
CCN(CC(=O)Nc1ccccc1C(F)(F)F)C(=O)c1oc2c(Cl)cccc2c1C | ? | -21 | ? | nt | ? | nt
CCN1C(=O)[C@H]2[C@@H](c3ccc(C(F)(F)F)cc3)N[C@]3(CCCN(Cc4ccc(OC)cc4)C3=O)[C@H]2C1=O | nt | -3 | nt | nt | nt | nt
Cc1ccc(C(=O)N/C(=C\c2cccs2)C(=O)NCCCN2CCOCC2)cc1 | 25% | -25 | ? | -13 | 29% | -2
COCC1CCN(C(=O)c2cc(COc3ccc(OC)cc3Cl)on2)C1 (centres undefined) | nt | 21 | nt | nt | nt | nt
CCCCNC(=O)CSc1nnc(-c2cccc(S(=O)(=O)N3CCOCC3)c2)o1 | 13µM* | 11 | 4% | nt | ? | nt
Cc1ccc(-n2nc(CO)c(C(=O)NCCCCc3ccccc3)n2)cc1 | nt | 52 | nt | nt | nt | nt
CC(=O)Nc1ccc(Nc2ncnc3ccccc23)cc1 | 98% | nt | nt | 26 | 88% | 14*
CC(C)CCNC(=O)CN(Cc1ccc(F)cc1)C(=O)CCC(=O)Nc1ccccn1 | 37% | 3 | -2% | -5 | ? | -3
Cc1ccc(S(=O)(=O)c2cnc(SCC(=O)Nc3ccc4c(c3)OCCO4)[nH]c2=O)cc1Cl | nt | -3 | nt | nt | nt | nt
COc1cccc(NC(=O)CSc2nc3ccccc3c(=O)n2CCCC(=O)N2CCCC2)c1 | ? | -14 | 0% | 2 | 9% | -4
CCCc1ccc(-c2cc(C(=O)N3CCN(c4ccccn4)CC3)c3ccccc3n2)cc1 | 6% | -64* | ? | 31 | 5.2µM* | 49*
CCOC(=O)C1CCN(c2ncnc3c2c(-c2ccccc2)cn3-c2ccccc2)CC1 | ? | -38 | 10µM* | -9 | 8% | -2
SMILES | Pf growth 48h | HCMV antiviral | HCV inh | Shiga toxin inh | Pf growth 96h | Cycloheximide cs
O=C(c1ccc([N+](=O)[O-])s1)N1CCN(c2cccc(Cl)c2)CC1 | ? | ? | ? | -6 | 12µM* | 0
COCC(C)NC(=O)Cc1ccc(F)cc1 (centres undefined) | -15% | -5 | 16% | 8 | 9.3µM* | -4
CC(C)CNC(=O)CCCc1ccccc1 | nt | 114 | 8% | 35* | 66% | 43*
S=C1NCN(Cc2ccco2)CN1CCc1ccccc1 | ? | 49 | 3% | 1 | 8.3µM* | -2
O=C(NCCc1ccccc1)c1cc(-c2ccc(Br)cc2)on1 | nt | 11 | nt | nt | nt | nt
CC1(C)c2ssc(=S)c2-c2ccccc2N1C(=O)c1ccco1 | ? | 40 | 12% | 2 | 1µM* | 1
O=C(Nc1ccc(F)c(F)c1)c1ccccc1 | 95% | 3 | -18% | nt | 117% | nt
COc1cccc(NC(=O)c2ccc3c(c2)CCCC3)c1 | 273% | 26 | 1% | 73* | 311% | 49*
O=C(NC(Cc1cc(=O)[nH]c2ccccc12)C(=O)O)c1ccc(Cl)cc1 (centres undefined) | 3% | nt | nt | nt | 10% | nt
COc1cccc(NC(=O)C2CCCN(S(=O)(=O)c3ccc4[nH]c(=O)ccc4c3)C2)c1 (centres undefined) | nt | 0 | nt | nt | nt | nt
CC(C)COc1ccc(-c2nnc(-c3ccncc3)o2)cc1 | 110% | 79 | ? | 111* | 20% | 38*
CCc1ccc(/C=C2\SC(=S)N(CCCC(=O)NCCCN3CCOCC3)C2=O)cc1 | nt | -7 | nt | nt | nt | nt
CCC[C@H]1[C@@H](NS(=O)(=O)c2ccc(-c3ccccc3)cc2)CC[C@@]23CCCN2C(=O)CCC[C@@H]13 | nt | -6 | nt | nt | nt | nt
COc1ccc(C(=O)NCCc2nc3cc([N+](=O)[O-])ccc3n2C)cc1 | -18% | -19 | -29% | 10 | -21% | -1
CCOC(=O)/C(C#N)=C/c1c[nH]c2ccccc12 | 47% | 10 | ? | 81* | 13% | 28*
CC(=O)N1CCN(c2ccc(NC(=O)c3ccc4ccccc4c3)cc2)CC1 | -26% | 16 | ? | 7 | -26% | 26*
CC(C)(C)NC(=O)CN1C(=O)c2cccc3cccc1c23 | nt | -3 | nt | nt | nt | nt
Cc1cc(C)nc(NC(=O)/C=C/c2ccc3c(c2)OCO3)c1 | 161% | 77 | ? | 66* | 195% | 52*
CC(=O)N1CCN(c2ccc(NC(=O)c3ccc(Br)o3)cc2Cl)CC1 | ? | -31 | -19% | 27 | ? | 28*
O=C(CC1CCCC1)Nc1cccc(Br)c1 | 3% | -25 | -8% | 56* | -14% | 17*
COc1ccc(C(=O)Nc2ccc3c(c2)nc(CCNC(=O)c2ccco2)n3C)cc1 | 4% | -10 | -2% | -5 | 8% | -1
CSc1cccc(NC(=O)CN(C)S(=O)(=O)c2ccccc2)c1 | 20% | -10 | -11% | 18 | ? | 18*
CN(CCc1ccccc1)C(=O)CCc1nnc(Cc2ccc3c(c2)OCO3)o1 | ? | 13 | 3% | 32 | ? | 13*
COc1ccccc1C(=O)NC(=O)OCCn1c(C)cnc1[N+](=O)[O-] | -11% | 29 | 7% | -11 | 9.3µM* | 10
COc1ccccc1N1CCN(C(=O)Cn2ncc3c(=O)oc4ccc(C)cc4c32)CC1 | nt | -4 | nt | nt | nt | nt

From PubChem
